The list is not random: actives were taken first. Their share in the collection is about 3.5%.
Bead autofluor: compound fluorescence in toxin protease inhibitor counterscreen; fluorescence intensity (no concentration beside the values); 3.1% of 360,000 active; compound autofluorescence counterscreen, microsphere flow cytometry; hits give high values; in the data active = fluorescence intensity above about 16000; inconclusive = no clear call, values can overlap the other calls
BJeLR viability: kills HRASV12-expressing BJeLR cells; BJeLR (HRASV12) viability, CellTiter-Glo ATP luminescence, 48 h; inhibition, % (concentration not given with the values); 0.17% of 300,000 active; AID 1554; in the data active = inhibition above about 50%; inconclusive = no clear call, values can overlap the other calls
BoNT-A LC inh2: inhibitors of Botulinum neurotoxin A light chain protease | 0.17% of 360,000 active | inhibition, % at 10 µM | AID 588499 | multiplex microsphere protease substrate cleavage, flow cytometry
BoNT-F LC inh: blocks Botulinum neurotoxin F light chain protease | inhibition, % at 10 µM | AID 588497 | Multiplex microsphere protease cleavage assay, flow cytometry | 0.22% of 360,000 active; in the data active = inhibition above about 35%, passing the limit was not always enough; inconclusive = no clear call, values can overlap the other calls
Anthrax LF prot: inhibitors of Bacillus anthracis lethal factor protease; multiplex microsphere protease cleavage assay, LF; inhibition, % at 10 µM; 0.12% of 360,000 active; P15917
Target sequence (P15917 whole entry, looked up): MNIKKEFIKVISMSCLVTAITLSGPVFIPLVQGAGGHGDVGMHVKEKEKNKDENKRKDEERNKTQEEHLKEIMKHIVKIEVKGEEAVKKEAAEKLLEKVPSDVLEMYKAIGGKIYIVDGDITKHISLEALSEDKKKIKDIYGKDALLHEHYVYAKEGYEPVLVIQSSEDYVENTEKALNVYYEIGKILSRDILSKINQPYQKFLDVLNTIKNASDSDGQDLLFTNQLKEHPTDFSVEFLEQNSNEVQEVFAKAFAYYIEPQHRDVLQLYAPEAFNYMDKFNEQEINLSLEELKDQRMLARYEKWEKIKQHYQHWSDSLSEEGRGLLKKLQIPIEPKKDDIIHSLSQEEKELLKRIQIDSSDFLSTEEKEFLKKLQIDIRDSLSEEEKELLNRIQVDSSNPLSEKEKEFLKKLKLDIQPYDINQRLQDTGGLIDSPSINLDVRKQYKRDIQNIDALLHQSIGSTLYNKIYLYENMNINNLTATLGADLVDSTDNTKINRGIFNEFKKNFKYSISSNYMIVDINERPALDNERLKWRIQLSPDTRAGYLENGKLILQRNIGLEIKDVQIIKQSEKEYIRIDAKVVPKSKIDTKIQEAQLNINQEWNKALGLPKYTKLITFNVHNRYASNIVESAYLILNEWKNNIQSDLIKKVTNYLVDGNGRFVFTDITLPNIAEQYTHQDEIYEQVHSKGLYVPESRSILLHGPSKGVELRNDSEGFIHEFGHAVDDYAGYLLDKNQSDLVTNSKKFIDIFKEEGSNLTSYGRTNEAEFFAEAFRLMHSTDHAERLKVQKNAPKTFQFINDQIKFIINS
Each line names hits and unclear results; the compound was inactive in the other large screens. Cut-off read from the data, not from the text of the source, unless noted: active = inhibition above about 30%; inconclusive = no clear call, values can overlap the other calls; inactive = below that.

CN(C)CCNC(=O)CCn1nc(-c2ccc(Cl)cc2)ccc1=O	none
COc1cccc(-c2cccc3c2NC(=O)C3(C)Cc2cccc(F)c2)c1 (configuration not stated)	none (no result: BJeLR viability)
CC(=O)c1ccc(NC(=O)C(C)Sc2nnnn2C)cc1 (configuration not stated)	Bead autofluor 23749
c1ccc(-c2nnc(CN3CCN(C(c4ccccc4)c4ccccc4)CC3)o2)cc1	none
CN(/C=C/C(=O)C(F)(F)F)Cc1ccccc1	Bead autofluor 24286
COc1cc(NC(=O)C2(C)CCCN(C(C)C)C2)cc(OC)c1OC (configuration not stated)	none (no result: BJeLR viability)
O=C(CCN1C(=O)c2cccc([N+](=O)[O-])c2C1=O)NC1CCCCCC1	none (no result: BJeLR viability)
Cc1cc2c(c(=O)n1CCCn1ccnc1)C(c1ccco1)C(C#N)=C(N)O2 (configuration not stated)	Bead autofluor 22337
CC(/C=N/NC(=O)c1cccs1)=C\c1ccco1	none
O=C(Nc1ccccc1C(=O)NCCc1ccccc1)c1ccco1	none
CCCn1nnc(NC(=O)c2cc3ccccc3o2)n1	none
Cc1cc2c(c(=O)n1Cc1ccc3c(c1)OCO3)C(c1cccnc1)C(C#N)=C(N)O2 (configuration not stated)	Bead autofluor 20731
Cc1cc(/C=C2/SC(=S)N(c3cccc(Cl)c3)C2=O)c(C)n1-c1cccnc1	BoNT-A LC inh2 59.5, BoNT-F LC inh 73.6, Anthrax LF prot 51.3
CSc1nc(COC(=O)NC(C)C)c(COC(=O)NC(C)C)n1Cc1ccccc1	none (no result: BJeLR viability)
CN(C)CCNc1ncnc2c1ncn2[C@H]1CN(Cc2ccc(-c3ccccc3)cc2)C[C@@H](CO)O1	none (no result: BJeLR viability)
Cc1ccc(C2CC2C(=O)NNC(=S)Nc2cccc(C)c2)cc1 (configuration not stated)	none
CC(=O)c1cccc(NC(=S)NC(=O)CC(C)(C)C)c1	Bead autofluor 25347
O=c1cc(CO)occ1OCc1cccc(F)c1	Bead autofluor 19821, BoNT-A LC inh2 inconclusive
COc1cccc(/C=C2\SC(=S)N(CCCC(=O)Nc3cc(C)on3)C2=O)c1	BJeLR viability 100
O=S(=O)(c1ccc(NC(=S)NCc2cccnc2)cc1)N1CCCCC1	BJeLR viability 62, BoNT-F LC inh inconclusive
C=CCn1cccc(/C=C/C(=O)c2ccc(C(C)(C)C)cc2)c1=S	BoNT-A LC inh2 30
O=C(C1CCCN(S(=O)(=O)Cc2ccccc2)C1)N1CCc2ccccc21 (configuration not stated)	none
COc1ccc(C(=O)Nc2ccccc2C(=O)NCCCn2ccnc2)cc1	none
Cc1ccc2cc(-c3noc(C(C)(C)C)n3)c(=O)[nH]c2c1	Bead autofluor 22460
COc1ccc(/C=N\NC(=O)c2cccc(F)c2)cc1COc1ccccc1	BJeLR viability 54, BoNT-A LC inh2 inconclusive, BoNT-F LC inh inconclusive
COc1ccc(Nc2c(C3CC3)nc3nc(C)cc(C)n23)cc1	none (no result: BJeLR viability)
CCOc1ccc(OCC)c(-c2c(=O)n(OCc3ccccc3C(=O)OC)c3ccccc3[n+]2[O-])c1	none
Cc1cccc(Cn2nnc3c2C(=O)c2ccccc2C3=O)c1	Bead autofluor 16137
COc1ccc(C(C(=O)NC2CCCCC2)N(C(=O)CCl)c2ccc(C)cc2)cc1 (configuration not stated)	BJeLR viability 135
O=C(NCCCn1ccnc1)c1ccco1	Bead autofluor 24362
CC(=O)Nc1ccc(NC(=O)[C@H](C)NC(=O)c2ccco2)cc1	none
O=[N+]([O-])c1ccc(O)c(-c2cc(C(F)(F)F)nc(-c3ccccc3)n2)c1	BJeLR viability 68.0
CN(C)c1cccc2c(S(=O)(=O)NC(=O)[C@H]3O[C@@H](n4cnc5c(N)ncnc54)[C@H](O)[C@@H]3O)cccc12	none (no result: BJeLR viability)
CCOc1ccc(NC(c2ccccn2)c2oc(CO)cc(=O)c2O)cc1 (configuration not stated)	none
CC1(C)N=C(c2ccc(Cl)cc2Cl)C(=O)N1	Bead autofluor 22553
C[C@@H]1O[C@H](CCc2cccc(Cl)c2)CC2=C1C(=O)OC(C)(C)O2	none (no result: BJeLR viability)
CCc1ccc(NC(=O)[C@H](Cc2c[nH]c3ccccc23)NC(=O)[C@@H]2Cc3ccccc3CN2)cc1	BJeLR viability 58.9
O=C(CN1CCSCC1)N/N=C/c1ccccc1F	Bead autofluor 23296
CC(C)N1CCC(C)(C(=O)Nc2ccc(Cl)c(Cl)c2)C1 (configuration not stated)	none (no result: BJeLR viability)
COc1ccc(OC)c(C(=O)c2ccc(C(=O)Nc3ccccc3)cc2)c1	none
Cc1nc2ccccc2n1/N=C/c1cccnc1	Bead autofluor 24451
COc1ccc(OC)c2c1C(=O)C(Cl)=C(Cl)C2=O	BJeLR viability 91 (no result: Bead autofluor, BoNT-A LC inh2, BoNT-F LC inh, Anthrax LF prot)
NC(=O)C1CCN(c2oc(-c3cccs3)nc2S(=O)(=O)c2ccc(Br)cc2)CC1	none (no result: BJeLR viability)

High-throughput results deposited in PubChem by several laboratories.
